Screens deposited in PubChem by Sanford-Burnham Center for Chemical Genomics.
Shown are actives, neighbours in structure and some others; about 3.1% of the full set was active somewhere.
KKLEB cytotox: counter-screen for CF NF-kB inhibitors: cytotoxicity; KKLEB CF airway cells viability, ATPlite luminescence, overnight; hits give low values; cells stimulated with P. aeruginosa culture filtrate; activity change (cytotoxicity), % at 5 µM; 360,000 compounds, 0.36% hits; AID 602141;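 active = corrected activity change at or below -50% at 5 µM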
HIF-2a inh: blocks HIF-2a reporter activity | 786-0 RCC cells HIF-2a reporter, luciferase luminescence, overnight | inhibition, % at 18.8 µM | 360,000 compounds, 0.72% hits | AID 624352;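 active = inhibition of the luminescence signal of 40% or more relative to plate controls, in a single-dose primary screen at 18.75 µM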
PPC-1+TRAIL kill: compounds killing PPC-1 cancer cells with TRAIL present (potentiator screen, no TRAIL-free arm); PPC-1 cells + TRAIL, ATPLite viability luminescence; cell killing (% activity), % at 4 µM or 5 µM; 220,000 compounds, 0.41% hits;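 active = cell killing above 50% in the first pass at 4 µM, then a duplicate retest at 5 µM averaging 50% or more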
Peg3 promoter: Peg3 promoter activity inhibition. HeLa PEG-Prom luciferase reporter, luminescence, overnight. inhibition, % at 20 µM. 360,000 compounds, 1.7% hits;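 active = inhibition of at least 50% at 20 µM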
C8 TRAIL sens: sensitizes caspase-8 expressing cells to TRAIL; inhibition (viability loss, TRAIL sensitization), % at 10 µM; AID 624354; 360,000 compounds, 1% hits; NB7+C8 cells + TRAIL, ATPlite viability luminescence;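 active = compounds causing at least 50% loss of cell viability in the single-dose screen, relative to plate controls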
CF NFkB block: inhibitors of cystic fibrosis induced NF-kB; KKLEB NF-kB-GFP reporter, PAF-induced, GFP fluorescence overnight; inhibition, % at 5 µM; 360,000 compounds, 0.86% hits; AID 588850;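 active = at least 50% inhibition at 5 µM, scaled per plate between neutral and stimulator controls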;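 also: PAF is a Pseudomonas aeruginosa culture filtrate used as stimulus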
Hits are given with their value; - = inactive; . = no result shown.

SMILES	KKLEB cytotox	HIF-2a inh	PPC-1+TRAIL kill	Peg3 promoter	C8 TRAIL sens	CF NFkB block
CCCC(=O)OCC1CN(Cc2ccco2)S(=O)(=O)c2c(F)cccc2O1 (stereo not drawn)	-	-	.	-	-	-
CCC1C(c2ccccc2)N(C)C(c2ccccc2)CC1(O)c1ccccc1 (stereo not drawn)	-	-	-	-	-	-
CCCCCCN1C[C@H](n2cc(-c3ccc(F)cc3)nn2)[C@@H](O)C[C@@H]1c1ccc(Cl)cc1	-	-	.	98	-	-
CCOc1cccc(CNCCO)c1OCc1ccc(Cl)cc1	-	-	-	-	-	-
Cc1ccc(-n2c(-c3ccccc3)c[n+]3c2CCC3)cc1	-	-	-	-	-	-
O=C(NCC1CCCCC1)C1(CC2CC(c3cccc(Br)c3)=NO2)CCNCC1 (stereo not drawn)	-	-	.	99.1	-	-
O=C(Nc1ccc2ccccc2c1)c1cccc(F)c1	-	-	-	-	-	-
CCOc1cc(CNCCCN2CCOCC2)cc(Br)c1OCc1ccccc1Cl	-55	-	-	111	-	-
O=C(c1cnn2c1NC(c1ccco1)CC2C(F)(F)F)N1CCN(c2cccc(Cl)c2)CC1 (stereo not drawn)	-	-	-	50	-	-
COCCNC(=O)C1CCCN(C(=O)c2cc(-c3ccccc3)cs2)CC1 (stereo not drawn)	-	-	.	-	-	-
CCOC(=O)c1ccc2nc(NC(=O)c3ccco3)sc2c1	-	-	-	-	-	-
O=C(NCc1cccnc1)/C(=C/c1ccc(-c2cccc(C(F)(F)F)c2)o1)NC(=O)c1ccccc1	-	-	-	-	-	-
O=C(Nc1ccccc1)c1cccc(-c2nnc(-c3ccccc3)o2)c1	-	-	-	-	-	-
COc1ccc(Cl)cc1-c1cc(C(=O)Nc2ccc(C)c(NS(C)(=O)=O)c2)[nH]n1	-	-	.	69	-	-
Cc1ccc(S(=O)(=O)Nc2ccccc2F)cc1C(=O)OC(C)C(=O)N1CCOCC1 (stereo not drawn)	-	-	.	-	-	-
O=C(/C=C/c1ccccc1[N+](=O)[O-])c1ccccc1Br	-	-	-	96	-	-
Cc1cc(OCC(O)CNC(C)c2ccccc2)ccc1C(C)C (stereo not drawn)	-	-	.	106.8	-	-
COc1cccc(NC(=O)n2ncc3c(C)cccc32)c1	-	-	.	-	53	-
CC(=O)c1c(C)[nH]c(C(=O)Nc2cc(C)cc(C)c2)c1C	-	-	-	-	-	-
Cn1c(=O)c2c(nc(NCc3ccc4c(c3)OCO4)n2Cc2ccc(F)cc2)n(C)c1=O	-	-	-	56	-	-
COc1ccc(Cc2nnc(N/N=C/c3ccc(Br)cc3)[nH]c2=O)cc1OC	-	-	-	-	-	-
CC(C)(C)c1ccc(C(=O)Nc2cnccn2)cc1	-	-	-	-	75	-
CN(C)c1cc2c3ccccc3n(C)c2cc1N	-	-	.	-	-	-
O=C(NC1CCCC1)C1c2ccccc2OCC(=O)N1C1CC1 (stereo not drawn)	.	-	.	.	-	.
C[C@]12CCC(=O)C=C1[C@H](O)C[C@@H]1[C@@H]2[C@@H](O)C[C@@]2(C)[C@H]1CC[C@]2(O)C(=O)CO	-	-	-	-	-	-
SMILES	KKLEB cytotox	HIF-2a inh	PPC-1+TRAIL kill	Peg3 promoter	C8 TRAIL sens	CF NFkB block
CCc1ccc(S(=O)(=O)/N=C2\C=C(NS(=O)(=O)c3ccccc3)C(=O)c3ccccc32)cc1	-	-	.	-	-	69.0
CC(C)(C)S(=O)N1Cc2cc(C(=O)Nc3ccc(-c4ccccc4)cc3)nc(-c3cccc(-c4cc5ccccc5o4)c3)c2[C@@H]1CCO (stereo partly drawn)	-	-	.	93.1	-	-
CC(C)C[C@@H](CN1CCCC1CN1C(=S)NC[C@@H]1Cc1ccccc1)N1C[C@H](Cc2ccc(O)cc2)N(CC2CCCCC2)C1=S (stereo partly drawn)	.	-	.	.	-	.
O=C(NCCC(=O)N1CCC2(CC1)NCCc1[nH]cnc12)c1cccc(Br)c1	-	-	.	-	-	-
Cc1nnc(NC(=O)c2cc3ccccc3o2)s1	-	-	.	-	-	-
Cc1ccc(-n2c(SCC(=O)N/N=C/c3c(C)nn(-c4ccccc4)c3C)nc3ccccc3c2=O)cc1	-	-	-	-	-	-
COc1ccc(-n2c(SCC(=O)Nc3sc4c(c3C#N)CCCC4)nnc2-c2ccccc2OC)cc1	-	-	-	-	-	-
Cc1ccc(NC(=O)CCC(=O)N/N=C/c2coc3ccc(F)cc3c2=O)cc1	-	-	.	-	-	-
Cc1cc(OCCN2CCC(Cc3ccccc3)CC2)ccc1[N+](=O)[O-]	-	-	.	-	-	-
COc1ccc(C(=O)NNC(=O)c2cccs2)cc1S(=O)(=O)N1CCOCC1	-	-	.	-	-	-
O=C1/C(=C\c2cc([N+](=O)[O-])ccc2O)SC(=S)N1Cc1ccc(Cl)cc1	-	-	.	97.5	-	-
CCOC(=O)c1ccc(NC(=O)c2nc[nH]c2C(=O)NCCCCCNC(=O)OC(C)(C)C)cc1	-	-	-	70	52	-
Cc1ccc2cc(NC(=O)c3ccccc3)ccc2n1	-	-	.	-	57.9	-
Cc1nn(-c2ccccc2)c(C)c1/C=N/NC(=O)CSc1nc2ccccc2c(=O)n1-c1ccc(Br)cc1	-	-	-	58	-	-
O=C(Nc1cc(S(=O)(=O)N2CCOCC2)ccc1N1CCOCC1)c1ccc([N+](=O)[O-])s1	-	-	.	-	53.1	-
COc1cc(C2C3=C(Nc4ncnn42)c2ccccc2CC3)cc(OC)c1OC (stereo not drawn)	-52	-	-	-	-	-
CCc1ccc(-c2cc(C(=O)N/N=C/c3c[nH]c4ccccc34)[nH]n2)cc1	-	-	-	-	60	-
Cc1ccsc1/C=C/c1ccc2cccc(O)c2n1	-	-	-	80	-	-
CN(C)CCCN(C(=O)c1ccc2c(c1)CCCC2)c1nc2ccc(F)cc2s1	-	-	-	-	-	-
Cc1occc1-c1nnc(SCC(=O)NC2CCCCC2C)o1 (stereo not drawn)	-	-	.	-	-	-
CCOc1ccc(N2C=Nc3ccc(OCC)cc3C2)cc1	-	-	.	-	-	-
CCOc1ccc(C(=O)Nc2sc3c(c2C(=O)OC)CC(C)(C)NC3(C)C)cc1	-	-	-	78.9	-	-
CCOC(=O)c1ccc(N2C(=O)C3C(/C=C/c4ccccc4)OC4(C(=O)c5ccccc5C4=O)C3C2=O)cc1 (stereo not drawn)	-	-	55.4	-	-	-
Cc1ccc(NC(=O)c2cccc3c2C(=O)N(C2CCCCC2)C3)c(C)c1	-	-	.	-	-	-
Cc1ccc(NC(=O)Cn2c(O)c(N=NC(=O)c3cc4ccccc4cc3O)c3ccccc32)cc1	-	-	-	97	70	-
CCn1cc(-c2cc(C(=O)O)c3ccccc3n2)c(C)n1	-	-	-	-	-	-
O=C(Nc1ccc([N+](=O)[O-])cc1)/C(=C/c1cccc([N+](=O)[O-])c1)NC(=O)C1CCCCC1	-	-	-	-	-	-
